Assay outcomes from PubChem.
Compounds with a hit are over-represented: about 7.5% of the library has one in this group of screens.
Gal4-VP16 FLuc = VP16 counterscreen qHTS for inhibitors of ROR gamma transcriptional activity; Drosophila S2 Gal4-VP16 UAS-luciferase, luminescence, 20 h; Potency, µM (doses to about 53.6 µM), for inactives: top-dose activity, negative = inhibition, actives largely listed as inhibitors; 3.5% of 310,000 active; AID 2546, 2010;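 further: Gal4-VP16 expression switched on by copper sulfate through the metallothionein promoter; potency means the concentration at half of the fitted maximal effect; nearly all actives have a fitted effect of over 50% in size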
B2AR arrestin = qHTS assay of beta-arrestin-biased ligands of beta2-adrenergic receptor; Beta-2 adrenergic receptor (Homo sapiens), P07550; beta-arrestin recruitment to beta2AR, cell-based reporter; Potency, µM (top dose mostly 46.1 µM), for inactives: at the highest dose activation, actives largely listed as activators; 0.02% of 330,000 active;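 further: potency means the concentration at half of the fitted maximal effect; 0% = DMSO controls and full agonism = EC100 isoproterenol or metaproterenol; nearly all actives have a fitted effect of over 65% in size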
RORg inh = qHTS for inhibitors of ROR gamma transcriptional activity | AID 2551, 2010 | Potency, µM (series often up to 53.6 µM), without a hit: at the top dose activity change, negative = inhibition, most hits filed as inhibitors | Drosophila S2 Gal4-RORgamma UAS-luciferase reporter, 20 h | Nuclear receptor ROR-gamma (Mus musculus), P51450 | 5.4% of 310,000 active; further: potency means the concentration at half of the fitted maximal effect; nearly all actives have a fitted effect of over 60% in size
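Schneider cells (Drosophila), stable Gal4 DBD–ROR gamma + UAS-luc; 1 hr cmpd preincubation; Cu2+ induction 700 uM final; 20 hr ambient; luminescence.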
TSHR antagonist = Antagonists of the Thyroid Stimulating Hormone Receptor: HTS campaign. activity change, negative = inhibition, % at 11.5 µM. Thyrotropin receptor (Homo sapiens), P16473. 0.2% of 330,000 active. TSHR-expressing cells, TSH-stimulated cAMP HTRF, 2 h; hits give low values;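 active means activity change below a set negative limit, meaning inhibition stronger than a set level, cut at about -70% in these data; inconclusive means activity change between two set negative limits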
Target sequence (P16473 whole entry, looked up): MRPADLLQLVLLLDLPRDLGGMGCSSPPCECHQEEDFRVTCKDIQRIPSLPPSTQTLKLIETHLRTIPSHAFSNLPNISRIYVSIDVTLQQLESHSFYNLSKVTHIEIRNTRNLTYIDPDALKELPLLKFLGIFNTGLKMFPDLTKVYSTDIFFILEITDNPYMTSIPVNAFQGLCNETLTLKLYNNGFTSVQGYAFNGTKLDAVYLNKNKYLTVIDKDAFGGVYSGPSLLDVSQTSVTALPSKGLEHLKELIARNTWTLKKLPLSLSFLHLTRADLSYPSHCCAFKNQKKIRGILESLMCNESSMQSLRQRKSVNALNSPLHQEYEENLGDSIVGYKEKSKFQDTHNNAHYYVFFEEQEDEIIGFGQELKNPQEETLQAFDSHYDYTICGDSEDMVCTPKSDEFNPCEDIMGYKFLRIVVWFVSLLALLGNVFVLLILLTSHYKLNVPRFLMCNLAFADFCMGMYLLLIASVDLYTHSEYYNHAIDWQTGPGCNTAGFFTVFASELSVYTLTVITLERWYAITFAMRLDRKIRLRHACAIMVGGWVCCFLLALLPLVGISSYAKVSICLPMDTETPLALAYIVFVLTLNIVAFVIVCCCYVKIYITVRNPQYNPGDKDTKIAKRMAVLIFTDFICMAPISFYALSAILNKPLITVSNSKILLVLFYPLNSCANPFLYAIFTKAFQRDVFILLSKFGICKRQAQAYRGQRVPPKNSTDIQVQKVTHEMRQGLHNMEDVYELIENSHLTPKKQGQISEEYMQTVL
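Read-out is FRET at 665 nm (cryptate excitation 337 nm) from a cryptate-tagged anti-cAMP antibody, competed by cell cAMP against cAMP-d2. Compounds are tested on freshly harvested TSHR cells challenged with 4nM TSH (EC80) for 2 hours at 37 deg C.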
ELG1 DNA repair = qHTS screen for small molecules that inhibit ELG1-dependent DNA repair in human embryonic kidney (HEK293T) cells expressing luciferase-tagged ELG1; Potency, µM (doses to about 46.1 µM), for the others: at the highest dose activity change, negative = inhibition, most hits filed as inhibitors; HEK293T ELG1-luciferase reporter, luminescence, 16 h; DNA damage induced by 5-fluorouridine; 2.3% of 330,000 active; further: potency means the concentration at half of the fitted maximal effect; nearly all actives have a fitted effect of over 55% in size
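Step one: seed 2,000 cells per well. Step two: pin-transfer compound or DMSO alongside 5-fluorouridine. Step three: incubate 16 hr, 37 °C, 5% CO2. Step four: add ONE-Glo, wait 30 min, read luminescence.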
The depositor's hits bear a star; u = inconclusive; x = no result shown; [ ] = dose if it differs, or a comment. Unless noted, the call rests on the fitted dose curve; in most records, active means well fitted curve in the direction sought with a large enough effect; inconclusive means small, poorly fitted or top-dose-only effect, or another doubt; inactive means no such curve, though single readings can be large; an effect the other way counts as inactive or inconclusive. Unless noted, on the % scale 0 is the no-effect control and ±100 the full control effect.

SMILES	Gal4-VP16 FLuc	B2AR arrestin	RORg inh	TSHR antagonist	ELG1 DNA repair
O=c1cnc2cnc(N3CCOCC3)nc2n1CCc1ccccc1	-6%	x	-8%	x	x
S=C(NCCc1ccccc1)Nc1ccccc1Cl	10µM*	0%	5.6µM*	-15	16%
CC(=O)c1cc(NC(=O)c2ccc(C)cc2)c(=O)oc1C	u	-1%	u	9	u
O=c1c(-c2ccc(Cl)cc2)nc2cnc(N3CCNCC3)nc2n1CCc1ccccc1	-26%	x	-8%	x	x
Cc1cnc(CNc2nc(-c3c(C)noc3C)nc3ccccc23)cn1	-5%	x	-29%	x	x
Cn1c(=O)c(C(=O)NNC(=O)c2ccccc2Br)c(O)c2ccccc21	u	9%	20µM*	5	-5%
Cn1c2ccccc2c2nnc(SCc3ccc4nonc4c3)nc21	-3%	0%	-1%	-2	7%
COc1cc(/C=N/n2c(-c3ccc4c(c3)NC(=O)CO4)csc2=Nc2cccc(C)c2)ccc1O	u	0%	u	24	15µM*
C=C(C)CNC(=S)N/N=C/c1ccc(NC(C)=O)cc1	3%	0%	u	0	-5%
Cc1ccc(C(C)C)c(OCC(=O)OCC(=O)NC2CCS(=O)(=O)C2)c1 (centres undefined)	x	0%	x	8	5%
CCCN1CCC(=O)N(C(CSc2ccc(Br)cc2)CC(C)C)CC1 (centres undefined)	-8%	x	-2%	x	x
O=C(CSc1nnc(-c2ccc(Cl)cc2)n1-c1ccc(Cl)cc1)N/N=C/c1ccco1	u	-1%	-37%	0	23µM*
COc1cc(/C=N/NC(=O)C(=O)/C=C2\NC3(CCCC3)Cc3ccccc32)ccc1O	u	0%	u	-40	23µM*
COc1ccc(C/C(N)=N/OC(=O)C(c2ccccc2)c2ccccc2)cc1OC	u	-1%	24%	-2	3%
CCOC(=O)C(CC)/C(C)=N/NC(=O)c1ccc([N+](=O)[O-])cc1 (centres undefined)	u	0%	13µM*	-9	2%
Cc1ccc(NC(=O)CN2C(=O)NC(C)(CC(C)C)C2=O)c(Br)c1 (centres undefined)	x	0%	x	-5	1%
O=[N+]([O-])c1cccc(NC(=S)N2CCc3ccccc32)c1	u	0%	u	13	13µM*
CCCCN1C(=O)C(=O)N(CC(=O)c2cc(C)n(C3CC3)c2C)C1=O	x	0%	x	-21	u
COc1cccc(NC(=O)c2oc3ccccc3c2NC(=O)C2CC2)c1	-5%	0%	1%	-15	13µM*
O=C(COC(=O)Cc1cccc(C(F)(F)F)c1)Nc1ccc2[nH]c(=O)[nH]c2c1	x	0%	x	1	7%
O=C(Cc1ccc(Cl)cc1)NC(=S)Nc1ccccc1N1CCOCC1	5µM*	-1%	5µM*	-22	u
COc1ccc(-c2cc(C(F)F)n3ncc(C(=O)N4CCN(C(=O)c5ccco5)CC4)c3n2)cc1	-8%	0%	36%	-8	3.3µM*
N#Cc1ccc(NCCNCC(=O)N2N=CCC2C#N)nc1 (centres undefined)	-5%	x	-20%	x	x
Nn1c(C2CCC2)nc2cc(Cl)ccc2c1=O	1%	0%	6%[1.91 µM]	0	-3%
Cc1nccn1CC(=O)N/N=C/c1ccccc1O	u	0%	4µM*	-2	u
CSCC[C@H](N)C(=O)N[C@@H](CCCN=C(N)N)C(=O)N[C@@H](Cc1ccccc1)C(=O)N[C@@H](Cc1ccccc1)C(=O)N[C@H](C(=O)O)C(C)C	4%	x	0%	x	x
CCc1ccc(C(=O)NNC(=O)OC)cc1	-3%	0%	5%	13	14%
Cc1ccc(NC(=S)Nc2ccc3[nH]c(=O)[nH]c3c2)cc1	-23%	7%	10µM*	7	9%
